This passage reports growth results from PubChem BioAssay (NCI).

The panel holds about 83,000 compounds, 20% with a hit somewhere; the sample as a whole holds those more often.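 Method: cells in 96-well plates; compound added at one concentration; 48 h incubation; percent growth measured; values under 10 scored active.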 Unmarked numbers belong to inactive results. Calls of active or inactive are those of the source.

Some test systems named below: SR leukemia; RPMI-8226 leukemia; OVCAR-8 ovarian; OVCAR-5 ovarian; OVCAR-4 ovarian; SK-OV-3 ovarian; IGROV1 ovarian; OVCAR-3 ovarian; HS 578T breast; NCI/ADR-RES ovarian.
Holding throughout (experiment): NCI-60 one-dose screen, 48 h (100 = growth as untreated, 0 = no growth, -100 = all killed)
What all share (settings): 10 µM unless noted

Consider `O=C(CSC1CCc2ccccc21)N/N=C/c1ccccc1O` (stereo not drawn), for which the growth in the test with SR leukemia was 17.7%; in the test with RPMI-8226 leukemia, 71.5%; in the test on OVCAR-8 ovarian, 57.3%; in the test with OVCAR-5 ovarian it was 78.1%; with OVCAR-4 ovarian, 38.1%; in the test with SK-OV-3 ovarian, 50%. The growth in the test on IGROV1 ovarian is 27.4%; in the test on OVCAR-3 ovarian, 20.6%; in the test with HS 578T breast, 84.9%; with NCI/ADR-RES ovarian, 24.1%.

As for `Cn1ccc(Nc2nccc(Oc3ccc(C(=O)Nc4cccc(F)c4)c(Cl)c3)n2)c1`, the growth is 98.3% in the test on SR leukemia; 107% in the test with RPMI-8226 leukemia; 88.2% in the test on OVCAR-8 ovarian; 87.9% in the test on OVCAR-5 ovarian; 67% in the test on OVCAR-4 ovarian; 62.4% in the test on IGROV1 ovarian. Moreover, the values for the growth in the test with OVCAR-3 ovarian, in the test on HS 578T breast and in the test with NCI/ADR-RES ovarian were 55.6%, 96.9% and 96.6%, respectively.

Take `CCOC(=O)NNC(=S)Nc1ccccc1`: the growth with SR leukemia was 110%; in the test on RPMI-8226 leukemia it was 105%; in the test on OVCAR-8 ovarian, 102%; in the test with OVCAR-5 ovarian it was 116%; in the test on OVCAR-4 ovarian it was 100%; in the test on IGROV1 ovarian, 107%. Further, the growth with OVCAR-3 ovarian is 116%; in the test on HS 578T breast it was 103%; in the test on NCI/ADR-RES ovarian, 106%.

`CC1CN(c2oc(-c3ccccc3)nc2C#N)CC(C)O1` (stereo not drawn): the growth in the test with SR leukemia is 102%; with RPMI-8226 leukemia, 104%; in the test on OVCAR-8 ovarian, 102%; with OVCAR-5 ovarian, 102%; with OVCAR-4 ovarian, 99.4%; in the test with IGROV1 ovarian it was 97.7%. The growth is 116% in the test on OVCAR-3 ovarian, 102% in the test on HS 578T breast and 107% in the test on NCI/ADR-RES ovarian.

Regarding `CCOC(=O)CC(=O)OC`, the growth in the test with SR leukemia was 76.7%; in the test on RPMI-8226 leukemia, 97.4%; in the test with OVCAR-8 ovarian, 103%; in the test with OVCAR-5 ovarian it was 101%; in the test on OVCAR-4 ovarian, 100%; with IGROV1 ovarian, 111%. Besides, the growth is 123% in the test with OVCAR-3 ovarian, 114% in the test with HS 578T breast and 113% with NCI/ADR-RES ovarian.

Regarding `ClC(Cl)c1nc(-c2cccnc2)n2nc(-c3ccccc3)cc2n1`, the growth was 13.4% in the test on SR leukemia; 33.2% in the test with RPMI-8226 leukemia; 27.7% in the test with OVCAR-8 ovarian; 7.66% (active) with OVCAR-5 ovarian; 9.31% (active) in the test with OVCAR-4 ovarian; 13.9% with IGROV1 ovarian. Besides, the values for the growth in the test on OVCAR-3 ovarian, in the test with HS 578T breast and with NCI/ADR-RES ovarian were -47.5% (active), 51.6% and -11.2% (active), respectively.

Consider `N=C(N)c1ccc(-c2ccc(-c3ccc4ccccc4c3)s2)cc1`, for which the growth in the test with SR leukemia was 6.46% (active); in the test on RPMI-8226 leukemia, 60.7%; in the test on OVCAR-8 ovarian, 102%; in the test on OVCAR-5 ovarian, 110%; in the test on OVCAR-4 ovarian, 100%; in the test on IGROV1 ovarian it was 91.3%. Moreover, the values for the growth in the test with OVCAR-3 ovarian, in the test with HS 578T breast and in the test on NCI/ADR-RES ovarian were 102%, 104% and 98.8%, respectively.

In the case of `COc1cc(C(=O)/C=C/c2ccc3nc(-c4cc(F)cc(F)c4)sc3c2)cc(OC)c1OC`, the growth was 103% in the test on SR leukemia; 90.7% with RPMI-8226 leukemia; 104% in the test with OVCAR-8 ovarian; 97.1% in the test with OVCAR-5 ovarian; 107% in the test with OVCAR-4 ovarian; 96.6% in the test with IGROV1 ovarian. The growth with OVCAR-3 ovarian is 112%; in the test on HS 578T breast, 93.1%; in the test with NCI/ADR-RES ovarian it was 98.7%.
